Experimental data from the supplement of paper PMC6555819.

How the values were obtained:
Test in all cases: PBM binding z-score (relative to random genomic background probes); higher = stronger binding; sequences stand for … in GC…GCGATTGACAGCGTAGAATGAAGG
[1] = system: FXR:RXRa (NR concentration 270 nM, RXRa partner concentration 90 nM)
Outline: (§1)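 On custom Agilent 4×180K arrays, double-stranded probes with 34-nt variable regions carried direct-repeat seeds, single-nucleotide variants, half-site ablations or random human genomic background. Ligand-free nuclear receptor dimers were applied for 1 h, and binding was read with antibodies against each partner (one per run). Binding z-scores come from regression-normalized fluorescence, with the random background probes as reference.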

[2] = system: LXRa:RXRa (NR concentration 270 nM, RXRa partner concentration 90 nM)
Outline: as §1

[3] = system: LXRa homodimer (NR concentration 270 nM)
Outline: as §1

[4] = system: LXRb:RXRa (NR concentration 270 nM, RXRa partner concentration 90 nM)
Outline: as §1

[5] = system: LXRb homodimer (NR concentration 270 nM)
Outline: as §1

[6] = system: PPARa:RXRa (NR concentration 270 nM, RXRa partner concentration 90 nM)
Outline: as §1

[7] = system: PPARg:RXRa (NR concentration 180 nM, RXRa partner concentration 90 nM)
Outline: as §1

[8] = system: PPARg:RXRa 270nM:90nM, anti-RXR (NR concentration 270 nM, RXRa partner concentration 90 nM)
Outline: as §1

[9] = system: PPARg:RXRa 30nM:10nM, anti-RXR (NR concentration 30 nM, RXRa partner concentration 10 nM)
Outline: as §1

[10] = system: PPARg:RXRa 90nM:30nM, anti-RXR (NR concentration 90 nM, RXRa partner concentration 30 nM)
Outline: as §1

[11] = system: PPARg:RXRa DBDmut IVT, anti-RXR (DBD mutation: RXRa K156A/R161A, NR concentration 270 nM, RXRa partner concentration 90 nM)
Outline: as §1

[12] = system: PPARg:RXRa IVT, anti-PPARg (NR concentration 270 nM, RXRa partner concentration 90 nM)
Outline: as §1

[13] = system: PPARg DBDmut:RXRa IVT, anti-PPARg (DBD mutation: PPARg1 K132A/R137A, NR concentration 270 nM, RXRa partner concentration 90 nM)
Outline: as §1

[14] = system: PPARg DBDmut IVT, anti-PPARg (DBD mutation: PPARg1 K132A/R137A, NR concentration 270 nM)
Outline: as §1

[15] = system: PPARg homodimer (NR concentration 180 nM)
Outline: as §1

[16] = system: PXR:RXRa (NR concentration 270 nM, RXRa partner concentration 90 nM)
Outline: as §1

[17] = system: PXR homodimer (NR concentration 270 nM)
Outline: as §1

[18] = system: RARa:RXR (NR concentration 270 nM, RXRa partner concentration 90 nM)
Outline: as §1

[19] = system: RARa homodimer (NR concentration 270 nM)
Outline: as §1

[20] = system: RARb:RXRa (NR concentration 270 nM, RXRa partner concentration 90 nM)
Outline: as §1

Sequence	PBM binding z-score [1]	PBM binding z-score [2]	PBM binding z-score [3]	PBM binding z-score [4]	PBM binding z-score [5]	PBM binding z-score [6]	PBM binding z-score [7]	PBM binding z-score [8]	PBM binding z-score [9]	PBM binding z-score [10]	PBM binding z-score [11]	PBM binding z-score [12]	PBM binding z-score [13]	PBM binding z-score [14]	PBM binding z-score [15]	PBM binding z-score [16]	PBM binding z-score [17]	PBM binding z-score [18]	PBM binding z-score [19]	PBM binding z-score [20]
CAAACTAGGTCACAGAGGCCAAAGTCCGTGCGTA	4.93	3.79	1.02	2.66	0.0915	5.36	8.81	7.33	5.35	7.09	8.22	8.69	7.35	2.65	3.4	3.51	2.61	3.27	0.794	4.23
ACTAGCAGACCAAGGGTCACTCAAGATTAGTCCG	2.1	2.89	0.341	2.8	-0.191	3.74	4.94	5.53	3.15	5.96	0.108	1.84	0.151	-0.38	1.55	2.8	-0.1	3.46	1.31	3.28
AGAACGAGGGCAATGAGTAGATAGCACGGGTGGC	0.288	0.27	-0.537	-0.239	-0.59	1.49	1.6	1.05	0.241	0.733	2.9	2.75	0.5	-0.201	0.383	0.323	0.226	0.413	0.137	2
CCTAGTTGGTCAAGGTCACCCACGCTATAGGTAC	4.05	3.51	2.14	3.51	0.583	4.14	2.93	3.43	1.1	2.35	1.97	3.64	0.717	1.37	4.86	4.16	2.4	4.82	3.27	4.16
TCATATAGGTAATAGAGGTGAAAGTCGGCATCTA	1.47	1.99	0.555	1.43	0.0572	2.96	2.3	3.61	4.55	4.02	4.53	4.06	1.5	0.929	0.919	1.12	0.895	1.92	1.02	1.27
ACAGACAGGTGAGTGAAGGTAACTCGGCTGGACG	0.29	0.0989	-0.627	-0.781	-0.86	-0.0904	0.606	0.0767	-0.28	-0.126	0.175	0.33	-0.433	-0.413	0.0145	-0.486	-0.431	-0.0751	-0.294	0.411
